Experimental data as given in the supplement of paper PMC10849652.
About 7,900 targets were measured; listed, in parts, are those with a hit and a random draw of the rest. About 0.6% of all pairs of compound and target were hits.

compound: C1=CC(=C(C=C1Cl)C2=NC3=NC=CN=C3C(=N2)NC4=CC=NC=C4)F; test: log2 fold change, soluble protein after heating vs DMSO (PISA); higher = thermal stabilisation; K562 cells, 10 uM, 30 min; active = over 0.2 and 3.5 SD of the protein, either way, in both replicates (recomputed)
Procedure, shortened: (§1)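 Aliquots of K562 cells (2×10^6 cells/mL) treated with 10 μM compound for 30 min were heated for 3 min over 48°C-58°C. After pooling and extraction in PBS with 0.5% NP-40 at 4°C, soluble protein from a 21,000xg, 90 min spin was quantified by TMTpro 16plex LC-MS/MS with channel sums equalised. Thermal stability is expressed against control samples, from duplicates, as a log2 fold change.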

Chain of UniProt Q5QP82 (Q5QP82 whole entry, looked up): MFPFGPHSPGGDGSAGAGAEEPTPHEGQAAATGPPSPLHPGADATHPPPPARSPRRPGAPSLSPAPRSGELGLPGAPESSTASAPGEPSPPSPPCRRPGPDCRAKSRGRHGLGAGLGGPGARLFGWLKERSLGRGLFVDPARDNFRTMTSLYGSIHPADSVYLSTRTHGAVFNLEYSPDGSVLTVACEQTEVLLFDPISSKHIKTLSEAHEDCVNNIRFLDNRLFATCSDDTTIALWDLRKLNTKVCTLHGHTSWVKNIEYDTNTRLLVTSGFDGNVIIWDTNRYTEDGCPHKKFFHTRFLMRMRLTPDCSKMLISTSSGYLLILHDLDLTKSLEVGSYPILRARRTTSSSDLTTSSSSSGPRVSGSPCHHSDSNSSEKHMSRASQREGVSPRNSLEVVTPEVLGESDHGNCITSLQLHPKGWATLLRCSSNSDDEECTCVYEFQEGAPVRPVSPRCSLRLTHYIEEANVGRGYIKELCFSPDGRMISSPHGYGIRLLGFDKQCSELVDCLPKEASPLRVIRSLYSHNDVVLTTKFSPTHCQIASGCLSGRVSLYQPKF
Chain of UniProt Q5QJE6 (Q5QJE6 whole entry, looked up): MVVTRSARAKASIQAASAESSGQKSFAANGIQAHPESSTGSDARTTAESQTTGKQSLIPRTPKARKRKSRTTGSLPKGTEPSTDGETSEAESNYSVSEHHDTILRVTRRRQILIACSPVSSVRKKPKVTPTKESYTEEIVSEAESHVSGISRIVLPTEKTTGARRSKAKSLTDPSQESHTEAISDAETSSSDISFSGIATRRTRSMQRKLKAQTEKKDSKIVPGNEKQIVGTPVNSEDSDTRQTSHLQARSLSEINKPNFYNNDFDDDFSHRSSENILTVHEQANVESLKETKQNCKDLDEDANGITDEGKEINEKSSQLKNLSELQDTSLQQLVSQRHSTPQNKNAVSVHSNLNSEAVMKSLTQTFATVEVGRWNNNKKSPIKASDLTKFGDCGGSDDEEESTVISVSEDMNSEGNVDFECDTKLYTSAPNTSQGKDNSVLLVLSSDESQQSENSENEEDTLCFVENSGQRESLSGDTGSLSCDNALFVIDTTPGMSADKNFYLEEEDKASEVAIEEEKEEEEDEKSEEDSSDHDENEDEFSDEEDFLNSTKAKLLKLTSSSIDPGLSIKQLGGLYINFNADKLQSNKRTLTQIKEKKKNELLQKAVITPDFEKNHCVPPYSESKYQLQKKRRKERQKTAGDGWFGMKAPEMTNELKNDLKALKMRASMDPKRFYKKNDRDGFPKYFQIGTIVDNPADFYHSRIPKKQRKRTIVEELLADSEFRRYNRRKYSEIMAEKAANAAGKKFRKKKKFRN
Chain of UniProt Q96E09 (Q96E09 whole entry, looked up): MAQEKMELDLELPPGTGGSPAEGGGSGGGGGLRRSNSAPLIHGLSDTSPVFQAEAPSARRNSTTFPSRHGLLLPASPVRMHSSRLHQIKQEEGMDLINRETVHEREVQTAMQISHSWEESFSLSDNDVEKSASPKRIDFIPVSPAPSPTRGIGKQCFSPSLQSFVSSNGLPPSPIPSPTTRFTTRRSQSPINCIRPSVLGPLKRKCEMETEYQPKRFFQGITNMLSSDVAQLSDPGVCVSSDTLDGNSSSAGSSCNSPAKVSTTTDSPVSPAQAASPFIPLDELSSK
Chain of UniProt Q99615 (Q99615 whole entry, looked up): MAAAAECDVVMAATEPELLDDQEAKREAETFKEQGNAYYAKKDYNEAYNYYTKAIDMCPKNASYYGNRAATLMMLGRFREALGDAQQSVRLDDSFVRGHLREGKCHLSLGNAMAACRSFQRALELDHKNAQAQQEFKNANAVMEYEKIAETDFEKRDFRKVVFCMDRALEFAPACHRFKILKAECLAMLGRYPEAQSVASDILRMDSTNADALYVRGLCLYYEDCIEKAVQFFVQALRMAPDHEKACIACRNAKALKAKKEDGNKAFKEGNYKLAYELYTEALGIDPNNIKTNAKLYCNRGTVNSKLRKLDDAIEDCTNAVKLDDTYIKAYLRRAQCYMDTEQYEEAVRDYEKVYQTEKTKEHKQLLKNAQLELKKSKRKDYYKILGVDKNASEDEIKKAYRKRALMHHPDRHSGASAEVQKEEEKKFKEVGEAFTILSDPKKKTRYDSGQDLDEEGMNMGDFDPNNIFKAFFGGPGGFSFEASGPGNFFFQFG
Chain of UniProt P98082 (P98082 whole entry, looked up): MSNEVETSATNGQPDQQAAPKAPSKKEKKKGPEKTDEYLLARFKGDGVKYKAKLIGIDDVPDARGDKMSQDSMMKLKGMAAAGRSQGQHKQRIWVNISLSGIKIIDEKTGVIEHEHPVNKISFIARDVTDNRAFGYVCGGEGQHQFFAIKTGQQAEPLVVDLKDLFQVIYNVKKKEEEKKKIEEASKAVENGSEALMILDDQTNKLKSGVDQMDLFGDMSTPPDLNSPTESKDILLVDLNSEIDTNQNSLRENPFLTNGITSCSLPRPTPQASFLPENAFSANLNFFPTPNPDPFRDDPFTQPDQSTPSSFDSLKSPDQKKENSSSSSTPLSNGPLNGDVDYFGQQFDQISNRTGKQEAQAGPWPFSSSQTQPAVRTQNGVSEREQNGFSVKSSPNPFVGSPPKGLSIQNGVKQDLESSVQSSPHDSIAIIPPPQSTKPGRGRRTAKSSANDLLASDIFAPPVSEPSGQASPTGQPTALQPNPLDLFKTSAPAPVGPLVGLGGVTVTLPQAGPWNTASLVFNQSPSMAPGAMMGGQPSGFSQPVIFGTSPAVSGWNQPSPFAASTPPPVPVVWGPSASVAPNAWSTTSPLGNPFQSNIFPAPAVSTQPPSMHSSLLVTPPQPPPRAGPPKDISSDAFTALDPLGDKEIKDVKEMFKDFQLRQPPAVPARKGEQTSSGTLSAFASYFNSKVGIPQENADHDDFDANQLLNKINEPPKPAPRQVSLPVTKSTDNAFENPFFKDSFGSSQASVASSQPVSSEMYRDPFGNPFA
Chain of UniProt O60911 (O60911 whole entry, looked up): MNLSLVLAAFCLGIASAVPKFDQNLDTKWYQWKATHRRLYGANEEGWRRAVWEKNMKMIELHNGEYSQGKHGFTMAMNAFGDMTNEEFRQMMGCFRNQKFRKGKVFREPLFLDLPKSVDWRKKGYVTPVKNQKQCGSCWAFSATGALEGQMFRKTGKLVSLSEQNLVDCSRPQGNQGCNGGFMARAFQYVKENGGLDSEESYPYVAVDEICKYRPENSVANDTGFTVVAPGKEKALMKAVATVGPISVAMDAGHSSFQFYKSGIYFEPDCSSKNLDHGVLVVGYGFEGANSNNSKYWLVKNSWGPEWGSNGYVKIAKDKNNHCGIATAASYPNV
Chain of UniProt P07711 (P07711 whole entry, looked up): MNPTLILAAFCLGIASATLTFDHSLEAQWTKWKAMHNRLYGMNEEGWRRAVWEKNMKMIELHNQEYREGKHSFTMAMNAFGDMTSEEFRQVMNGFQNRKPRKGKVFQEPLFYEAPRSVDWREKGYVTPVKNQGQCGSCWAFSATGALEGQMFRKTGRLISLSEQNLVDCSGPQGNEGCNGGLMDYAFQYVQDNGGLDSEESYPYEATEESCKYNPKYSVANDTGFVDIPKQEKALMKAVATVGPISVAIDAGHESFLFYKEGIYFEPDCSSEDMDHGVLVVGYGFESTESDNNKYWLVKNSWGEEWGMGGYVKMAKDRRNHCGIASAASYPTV
Chain of UniProt Q58WW2 (Q58WW2 whole entry, looked up): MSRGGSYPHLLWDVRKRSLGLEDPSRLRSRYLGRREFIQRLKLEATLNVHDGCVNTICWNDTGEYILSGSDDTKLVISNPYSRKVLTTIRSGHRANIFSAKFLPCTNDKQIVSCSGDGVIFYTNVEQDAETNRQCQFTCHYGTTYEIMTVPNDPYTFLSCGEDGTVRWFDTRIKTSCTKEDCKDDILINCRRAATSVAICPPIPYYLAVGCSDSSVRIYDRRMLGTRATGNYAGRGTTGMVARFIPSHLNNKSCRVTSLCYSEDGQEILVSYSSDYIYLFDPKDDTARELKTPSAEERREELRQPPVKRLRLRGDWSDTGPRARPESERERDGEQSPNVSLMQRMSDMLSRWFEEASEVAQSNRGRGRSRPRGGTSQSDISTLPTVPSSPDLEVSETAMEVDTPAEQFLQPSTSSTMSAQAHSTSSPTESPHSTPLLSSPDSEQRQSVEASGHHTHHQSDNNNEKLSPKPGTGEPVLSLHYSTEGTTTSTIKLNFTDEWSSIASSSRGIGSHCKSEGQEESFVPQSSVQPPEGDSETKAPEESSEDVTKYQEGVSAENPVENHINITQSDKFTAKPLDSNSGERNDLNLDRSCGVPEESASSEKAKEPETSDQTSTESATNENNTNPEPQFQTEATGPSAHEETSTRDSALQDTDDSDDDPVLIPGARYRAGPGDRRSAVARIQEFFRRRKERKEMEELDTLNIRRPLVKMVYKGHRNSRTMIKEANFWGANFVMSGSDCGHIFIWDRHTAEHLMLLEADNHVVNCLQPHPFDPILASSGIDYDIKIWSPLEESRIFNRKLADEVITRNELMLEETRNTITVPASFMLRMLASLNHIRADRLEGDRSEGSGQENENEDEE
Chain of UniProt Q96F86 (Q96F86 whole entry, looked up): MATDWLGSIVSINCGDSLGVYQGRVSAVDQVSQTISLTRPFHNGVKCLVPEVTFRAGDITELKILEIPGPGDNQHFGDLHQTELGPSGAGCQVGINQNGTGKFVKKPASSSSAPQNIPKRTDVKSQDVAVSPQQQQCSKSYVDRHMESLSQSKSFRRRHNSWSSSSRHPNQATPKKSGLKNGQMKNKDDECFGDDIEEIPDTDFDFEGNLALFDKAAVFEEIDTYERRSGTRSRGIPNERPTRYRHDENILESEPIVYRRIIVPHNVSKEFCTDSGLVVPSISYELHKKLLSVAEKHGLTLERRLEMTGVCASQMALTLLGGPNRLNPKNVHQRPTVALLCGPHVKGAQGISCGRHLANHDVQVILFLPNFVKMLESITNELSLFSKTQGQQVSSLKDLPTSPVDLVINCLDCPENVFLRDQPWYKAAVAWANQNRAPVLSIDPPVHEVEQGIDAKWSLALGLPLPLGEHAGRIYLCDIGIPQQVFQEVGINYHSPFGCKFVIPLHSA

log2 fold change, inactive:
EEF1D isoform 2 (UniProt P29692) 0.016
DNAH11 (UniProt Q96DT5) 0.001
DAB2 (UniProt P98082) 0.01
DYNC1LI2 (UniProt O43237) -0.257
DNAJC7 (UniProt Q99615) 0.061
DLD (UniProt P09622) 0.044
DCAF10 (UniProt Q5QP82) 0.021
DCAF6 isoform 3 (UniProt Q58WW2) 0.035
FAM122A (UniProt Q96E09) 0.053
FAM83D (UniProt Q9H4H8) -0.124
DNAJB1 (UniProt P25685) 0.012
DNTTIP2 (UniProt Q5QJE6) -0.242
CTSL (UniProt P07711) -0.036
CTSV (UniProt O60911) 0.023
EDC3 (UniProt Q96F86) 0.009
EIF3J (UniProt O75822) 0.068

compound: C1=CC(=CC=C1C2=NC3=C(N2)C=C(C=C3)C(=O)N)OC4=CC=C(C=C4)Cl; test: as above
Procedure, shortened: as §1

log2 fold change, inactive:
EOGT (UniProt Q5NDL2) 0.002
CUEDC2 (UniProt Q9H467) 0.023
DDX5 (UniProt P17844) 0
EIF4E2 (UniProt O60573) -0.045
ERLIN1 (UniProt O75477) -0.001
EEF1AKNMT (UniProt Q8N6R0) -0.022
EIF4A1 (UniProt P60842) -0.023
DCTPP1 (UniProt Q9H773) -0.039
DNAJB12 (UniProt Q9NXW2) 0.102
DDX4 (UniProt Q9NQI0) -0.056
EXOC2 (UniProt Q96KP1) -0.045
DMAC1 (UniProt Q96GE9) -0.002
EEA1 (UniProt Q15075) 0.003
DDX46 (UniProt Q7L014) 0.081
CYP51A1 (UniProt Q16850) -0.002
DCTN1 isoform 4 (UniProt Q14203) -0.033
CWC27 (UniProt Q6UX04) -0.049
DNAJC19 (UniProt Q96DA6) 0.001
DUS2 (UniProt Q9NX74) 0.088
ECH1 (UniProt Q13011) 0
DBT (UniProt P11182) 0.049
FAAP100 (UniProt Q0VG06) 0.037
FAM207A (UniProt Q9NSI2) -0.032
EEF1D isoform 2 (UniProt P29692) -0.028
DNAH11 (UniProt Q96DT5) 0.085
DAB2 (UniProt P98082) -0.035
DYNC1LI2 (UniProt O43237) -0.012
DNAJC7 (UniProt Q99615) -0.002
DLD (UniProt P09622) -0.083
DCAF10 (UniProt Q5QP82) 0.029
DCAF6 isoform 3 (UniProt Q58WW2) 0.014
FAM122A (UniProt Q96E09) -0.025
FAM83D (UniProt Q9H4H8) -0.015
DNAJB1 (UniProt P25685) 0.008
DNTTIP2 (UniProt Q5QJE6) 0.038
CTSL (UniProt P07711) -0.022
CTSV (UniProt O60911) -0.054
EDC3 (UniProt Q96F86) 0.043
EIF3J (UniProt O75822) -0.033
